According to PubChem BioAssay (EPA / NIEHS):
Where “and” joins values, the source holds several entries; their conditions need not be identical. Equal values may be shown once. Records with an inconclusive call do not appear. More than one record can exist for a structure, and the calls need not agree. Calls of active or inactive are those of the source. The calls were made as follows, unless noted: active = hit-call score of the fitted dose curve at least 0.9, where 1 is the maximum; inactive = score below 0.9.

Legend:
[1] = target: Glucocorticoid receptor (Homo sapiens) (UniProt P04150); assay: ATG_GR_TRANS: Attagene TRANS-FACTORIAL HepG2 Assay for human Glucocorticoid Receptor (GR) (AID 2282978; active = hit-call score of the fitted dose curve at least 0.9, where 1 is the maximum;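 also: activators score as hits since higher reporter transcript over DMSO is fitted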); settings: HepG2 Attagene TRANS GR reporter, mRNA transcription
Procedure, shortened: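 After 24 h incubation with test chemical, transfected HepG2 cells were lysed for RNA; reporter cDNA was amplified, FAM-labelled, HpaI-digested and sized on a capillary analyser. Signal gain relative to DMSO was scored.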

[2] = target: Bile acid receptor (Homo sapiens) (UniProt Q96RI1); assay: ATG_FXR_TRANS: Attagene TRANS-FACTORIAL HepG2 Assay for Farnesoid X Receptor (FXR) (AID 2282979; active = hit-call score of the fitted dose curve at least 0.9, where 1 is the maximum;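 also: hits raise reporter mRNA above DMSO so AC50 marks FXR activation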); settings: HepG2 Attagene TRANS FXR-GAL4 reporter transcription
Procedure, shortened: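 Transient transfection of HepG2 with multiplexed GAL4-UAS reporter units; exogenous FXR-GAL4 chimera. Dose 24 h → TriZol RNA → oligo(dT) RT → PCR, 6-FAM primer extension, HpaI cut → CE. Gain vs DMSO.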

[3] = target: Oxysterols receptor LXR-alpha (Homo sapiens) (UniProt Q13133); assay: ATG_LXRa_TRANS: Attagene TRANS-FACTORIAL HepG2 Assay for human Liver X Receptor alpha (LXRa) (AID 2282980; active = hit-call score of the fitted dose curve at least 0.9, where 1 is the maximum); settings: HepG2 Attagene TRANS reporter, LXRa transactivation
Procedure, shortened: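 Transfect HepG2 with GAL4-UAS multiplex reporter constructs (TRANS format, chimeric receptor-GAL4); treat 24 h; extract RNA, reverse-transcribe, PCR-amplify, FAM-label, HpaI-digest; resolve fragments by capillary electrophoresis. Upward response vs DMSO.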

[4] = target: Oxysterols receptor LXR-beta (Homo sapiens) (UniProt P55055); assay: ATG_LXRb_TRANS: Attagene TRANS-FACTORIAL HepG2 Assay for human Liver X Receptor beta (LXRb) (AID 2282981; active = hit-call score of the fitted dose curve at least 0.9, where 1 is the maximum); settings: HepG2 Attagene TRANS GAL4-LXRb reporter, mRNA
Procedure, shortened: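 Transient transfection HepG2 (multiplexed RTUs, GAL4-UAS); NR-Gal4 chimera; 24 h exposure; RNA → RT-PCR → 6-FAM primer extension → HpaI → CE; increase vs DMSO.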

[5] = target: Hepatocyte nuclear factor 4-alpha (Homo sapiens) (UniProt P41235); assay: ATG_HNF4a_TRANS: Attagene TRANS-FACTORIAL HepG2 Assay for human Hepatocyte Nuclear Factor 4 alpha (HNF4a) (AID 2282982; active = hit-call score of the fitted dose curve at least 0.9, where 1 is the maximum); settings: HepG2 HNF4a transactivation reporter, mRNA readout
Procedure, shortened: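 Readout is fluorescent reporter-transcript fragments resolved by capillary electrophoresis after RT-PCR from HepG2 cells dosed for 24 h. Cells carried transfected GAL4-UAS reporter constructs measuring exogenous NR-GAL4 chimera activity; DMSO served as baseline.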

[6] = ATG_M_06_TRANS: Attagene TRANS-FACTORIAL HepG2 Assay for M06 Transcription Factor (Internal Marker) (AID 2282983; active = hit-call score of the fitted dose curve at least 0.9, where 1 is the maximum); settings: HepG2 Attagene TRANS M06 internal marker reporter
Procedure, shortened: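 Transfect HepG2 with MRTUs → dose compounds 24 h → isolate RNA, oligo(dT) RT → PCR with reporter primers → 6-FAM primer extension → HpaI digest → CE fragment analysis. Positive direction vs DMSO.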

[7] = ATG_M_32_TRANS: Attagene TRANS-FACTORIAL HepG2 Assay for M32 Transcription Factor (Internal Marker) (AID 2282984; active = hit-call score of the fitted dose curve at least 0.9, where 1 is the maximum;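 also: transcript level of a background control reporter unit measured by RT-PCR and capillary electrophoresis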); settings: HepG2 Attagene TRANS M32 internal marker reporter
Procedure, shortened: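 Measures reporter mRNA induction in human HepG2 liver cells after 24 h chemical treatment. Transcripts from transiently transfected GAL4-UAS reporter units are amplified, fluorescently labelled and sized by capillary electrophoresis; gain of signal relative to DMSO.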

[8] = target: Nuclear receptor subfamily 4 group A member 2 (Homo sapiens) (UniProt P43354); assay: ATG_NURR1_TRANS: Attagene TRANS-FACTORIAL HepG2 Assay for human Nuclear Receptor Related Protein 1 (NURR1) (AID 2282985; active = hit-call score of the fitted dose curve at least 0.9, where 1 is the maximum); settings: HepG2 Attagene TRANS reporter, mRNA readout
Procedure, shortened: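 Transient transfection of HepG2, human liver cells, with multiple GAL4-UAS reporter transcription units. Cells dosed 24 h, RNA isolated, reverse-transcribed, PCR-amplified, FAM-labelled, HpaI-digested, sized by capillary electrophoresis. DMSO served as negative control.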

[9] = target: Transcriptional activator Myb (Homo sapiens) (UniProt P10242); assay: ATG_Myb_CIS: Attagene CIS-FACTORIAL HepG2 Assay for human Myeloblastosis (Myb) Proto-Oncogene Transcription Factor (AID 2282986); settings: HepG2 Attagene CIS-FACTORIAL Myb reporter transcription; actives raise or lower the signal
Procedure, shortened: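 After 24 h of compound dosing, total RNA from transfected HepG2 cells is reverse-transcribed and the reporter sequences amplified, labeled and separated by capillary electrophoresis. Values come from bidirectional fitting against DMSO.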

[10] = target: Nuclear respiratory factor 1 (Homo sapiens) (UniProt Q16656); assay: ATG_NRF1_CIS: Attagene CIS-FACTORIAL HepG2 Assay for human Nuclear Respiratory Factor 1 (NRF1) Orphan Gene (AID 2282987); settings: HepG2 NRF1 cis-element reporter, Attagene multiplex; actives raise or lower the signal
Procedure, shortened: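 Measured: fluorescent reporter-specific RT-PCR products from transfected HepG2 cells, separated by capillary electrophoresis. Exposure lasted 24 h. Analysis used bidirectional curve fitting with DMSO as negative control.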

[11] = ATG_NFI_CIS: Attagene CIS-FACTORIAL HepG2 Assay for human Nuclear Factor I (NFI) (AID 2282989); settings: HepG2 cis-regulatory reporter, NFI response element transcription; actives raise or lower the signal
Procedure, shortened: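 Transient MRTU transfection of HepG2 → 24 h chemical dosing → total RNA, oligo(dT) RT → PCR, 6-FAM primer extension, HpaI cut → capillary electrophoresis. Endpoint fitted bidirectionally relative to DMSO.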

[12] = target: Myc proto-oncogene protein (Homo sapiens) (UniProt P01106); assay: ATG_Myc_CIS: Attagene CIS-FACTORIAL HepG2 Assay for human Myelocytomatosis (Myc) Proto-Oncogene Transcription Factor (AID 2282990); settings: HepG2, Attagene cis-reporter transcription factor activity; actives raise or lower the signal
Procedure, shortened: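 HepG2, transient MRTU transfection (cis promoters, endogenous TFs); 24 h dosing; TriZol RNA → oligo(dT) RT → PCR → 6-FAM primer extension → HpaI cut → CE. Bidirectional fit vs DMSO.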

[13] = ATG_NF_kB_CIS: Attagene CIS-FACTORIAL HepG2 Assay for human Nuclear Factor Kappa B (NF-kB) (AID 2282991); settings: HepG2 Attagene cis-factorial NF-kB reporter mRNA; actives raise or lower the signal
Procedure, shortened: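 Fluorescence of labelled RT-PCR products separated by capillary electrophoresis gives reporter mRNA levels from transfected HepG2 cells exposed 24 h; values are fitted in both directions relative to DMSO.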

[14] = ATG_Oct_MLP_CIS: Attagene CIS-FACTORIAL HepG2 Assay for human Octamer-Binding Transcription Factor (Oct) (AID 2282993); settings: HepG2 Attagene cis-factorial Oct reporter, mRNA; actives raise or lower the signal
Procedure, shortened: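 Transient MRTU transfection of HepG2 → 24 h compound treatment → RNA isolation, reverse transcription, PCR → 6-FAM primer extension, HpaI digest → capillary electrophoresis. Activity fitted both directions against DMSO.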

[15] = target: Cellular tumor antigen p53 (Homo sapiens) (UniProt P04637); assay: ATG_p53_CIS: Attagene CIS-FACTORIAL HepG2 Assay for human p53 Transcription Factor (AID 2282994); settings: HepG2 p53 cis-element reporter, Attagene mRNA; actives raise or lower the signal
Procedure, shortened: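 Multiplexed reporter mRNA assay in human HepG2 liver cells; cis-regulated units report endogenous factor activity. Values come from bidirectional curve fitting against DMSO negative control after 24 h treatment.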

[16] = BSK_3C_TissueFactor: BioMAP Diversity Plus: 3C Assay for Tissue Factor Biomarker Activity (AID 2282997); settings: BioMAP 3C HUVEC, tissue factor biomarker readout; actives raise or lower the signal
Procedure, shortened: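 ELISA read-out of Tissue Factor levels on human umbilical vein endothelium collected 24 h after chemical dosing. Gain or loss of signal was fitted relative to DMSO.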

[17] = BSK_3C_uPAR: BioMAP Diversity Plus: 3C Assay for Urokinase-type plasminogen activator receptor (uPAR) Biomarker Activity (AID 2282998); settings: BioMAP 3C HUVEC, uPAR biomarker ELISA; actives raise or lower the signal
Procedure, shortened: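 ELISA readout of uPAR on human vascular endothelium (umbilical vein primary cells), taken 24 h after chemical dosing. Increases and decreases are both fitted relative to DMSO vehicle.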

[18] = BSK_3C_VCAM1: BioMAP Diversity Plus: 3C Assay for Vascular cell adhesion molecule 1 (VCAM1) Biomarker Activity (AID 2282999); settings: BioMAP 3C HUVEC, VCAM1 ELISA, cytokine-stimulated; actives raise or lower the signal
Procedure, shortened: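 Endothelial cells from human umbilical vein are treated with test chemical. At 24 h, VCAM-1 is measured by ELISA, and responses in either direction are fitted relative to DMSO.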

[19] = BSK_4H_Eotaxin3: BioMAP Diversity Plus: 4H Assay for Eotaxin 3 Biomarker Activity (AID 2283000); settings: primary human endothelial cells (HUVEC); actives raise or lower the signal
Procedure, shortened: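 Chemicals were added to human umbilical vein endothelium cultures, and Eotaxin-3 was quantified by ELISA at 24 h. Values were derived by bidirectional fitting with DMSO serving as negative control and activity baseline.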

[20] = ATG_NRF2_ARE_CIS: Attagene CIS-FACTORIAL HepG2 Assay for human Nuclear Factor Erythroid 2 Related Factor 2 (NFR2) response to Antioxidant Response Elements (ARE) (AID 2282992); settings: HepG2 Attagene ARE/NRF2 reporter, transcription factor activity; actives raise or lower the signal
Procedure, shortened: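 Multiplexed reporter mRNA profiling in HepG2 after a 24 h chemical exposure. Curves fitted in both directions relative to DMSO negative control.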

Measured: AC50

Sequence of Oxysterols receptor LXR-beta (Homo sapiens) (P55055 whole entry, looked up, the tested form may be a part): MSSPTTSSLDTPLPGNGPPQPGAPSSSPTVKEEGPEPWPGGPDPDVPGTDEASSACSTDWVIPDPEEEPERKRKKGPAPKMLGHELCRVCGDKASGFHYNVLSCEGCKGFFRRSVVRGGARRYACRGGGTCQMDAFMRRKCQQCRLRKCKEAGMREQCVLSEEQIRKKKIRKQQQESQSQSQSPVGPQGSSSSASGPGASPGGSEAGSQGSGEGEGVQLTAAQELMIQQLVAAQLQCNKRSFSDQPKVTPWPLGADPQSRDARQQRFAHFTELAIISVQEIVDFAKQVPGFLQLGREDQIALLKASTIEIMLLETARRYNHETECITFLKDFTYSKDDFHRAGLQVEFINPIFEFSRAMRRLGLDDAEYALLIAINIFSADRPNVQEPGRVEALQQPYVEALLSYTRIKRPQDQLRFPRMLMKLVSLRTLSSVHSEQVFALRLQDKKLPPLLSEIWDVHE
Sequence of Nuclear respiratory factor 1 (Homo sapiens) (Q16656 whole entry, looked up): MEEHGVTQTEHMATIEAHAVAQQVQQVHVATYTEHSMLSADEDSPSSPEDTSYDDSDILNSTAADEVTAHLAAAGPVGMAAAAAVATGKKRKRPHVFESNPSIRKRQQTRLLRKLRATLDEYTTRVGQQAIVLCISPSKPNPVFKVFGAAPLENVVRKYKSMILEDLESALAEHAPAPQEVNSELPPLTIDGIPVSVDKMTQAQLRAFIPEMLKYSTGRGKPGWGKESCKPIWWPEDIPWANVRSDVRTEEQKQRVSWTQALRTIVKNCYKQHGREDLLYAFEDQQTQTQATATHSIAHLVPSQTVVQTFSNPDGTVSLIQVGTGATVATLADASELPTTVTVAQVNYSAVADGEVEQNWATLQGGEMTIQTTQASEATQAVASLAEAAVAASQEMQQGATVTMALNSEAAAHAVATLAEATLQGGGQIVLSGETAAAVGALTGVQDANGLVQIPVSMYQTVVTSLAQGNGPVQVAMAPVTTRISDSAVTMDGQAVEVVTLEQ
Sequence of Nuclear receptor subfamily 4 group A member 2 (Homo sapiens) (P43354 whole entry, looked up, the tested form may be a part): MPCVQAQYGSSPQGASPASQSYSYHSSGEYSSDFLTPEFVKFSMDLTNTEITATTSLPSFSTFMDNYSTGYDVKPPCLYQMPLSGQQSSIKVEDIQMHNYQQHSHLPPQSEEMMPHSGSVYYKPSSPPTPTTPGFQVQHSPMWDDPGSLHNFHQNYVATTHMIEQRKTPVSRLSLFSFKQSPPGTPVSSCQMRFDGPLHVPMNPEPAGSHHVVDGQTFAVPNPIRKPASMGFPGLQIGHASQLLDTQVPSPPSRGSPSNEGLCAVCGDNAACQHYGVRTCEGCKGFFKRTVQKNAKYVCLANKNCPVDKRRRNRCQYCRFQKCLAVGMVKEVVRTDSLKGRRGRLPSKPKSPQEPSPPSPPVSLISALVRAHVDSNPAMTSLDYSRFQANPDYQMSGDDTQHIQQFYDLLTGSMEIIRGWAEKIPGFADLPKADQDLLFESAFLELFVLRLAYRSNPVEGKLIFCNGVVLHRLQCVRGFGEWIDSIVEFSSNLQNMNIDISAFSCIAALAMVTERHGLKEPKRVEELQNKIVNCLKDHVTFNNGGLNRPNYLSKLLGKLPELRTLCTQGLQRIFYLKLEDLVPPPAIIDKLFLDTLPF
Sequence of Myc proto-oncogene protein (Homo sapiens) (P01106 whole entry, looked up): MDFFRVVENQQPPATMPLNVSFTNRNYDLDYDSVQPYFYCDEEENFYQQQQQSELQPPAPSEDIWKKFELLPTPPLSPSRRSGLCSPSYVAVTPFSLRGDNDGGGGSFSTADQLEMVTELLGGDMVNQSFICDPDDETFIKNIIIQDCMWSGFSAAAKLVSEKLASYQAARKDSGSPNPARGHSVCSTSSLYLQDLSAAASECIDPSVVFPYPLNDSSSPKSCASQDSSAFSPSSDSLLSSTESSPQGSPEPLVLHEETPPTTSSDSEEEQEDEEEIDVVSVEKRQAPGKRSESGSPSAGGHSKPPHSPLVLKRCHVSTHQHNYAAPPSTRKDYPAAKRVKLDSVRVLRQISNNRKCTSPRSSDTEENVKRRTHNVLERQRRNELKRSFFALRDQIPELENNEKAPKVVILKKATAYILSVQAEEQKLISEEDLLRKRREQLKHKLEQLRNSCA
Sequence of Bile acid receptor (Homo sapiens) (Q96RI1 whole entry, looked up, the tested form may be a part): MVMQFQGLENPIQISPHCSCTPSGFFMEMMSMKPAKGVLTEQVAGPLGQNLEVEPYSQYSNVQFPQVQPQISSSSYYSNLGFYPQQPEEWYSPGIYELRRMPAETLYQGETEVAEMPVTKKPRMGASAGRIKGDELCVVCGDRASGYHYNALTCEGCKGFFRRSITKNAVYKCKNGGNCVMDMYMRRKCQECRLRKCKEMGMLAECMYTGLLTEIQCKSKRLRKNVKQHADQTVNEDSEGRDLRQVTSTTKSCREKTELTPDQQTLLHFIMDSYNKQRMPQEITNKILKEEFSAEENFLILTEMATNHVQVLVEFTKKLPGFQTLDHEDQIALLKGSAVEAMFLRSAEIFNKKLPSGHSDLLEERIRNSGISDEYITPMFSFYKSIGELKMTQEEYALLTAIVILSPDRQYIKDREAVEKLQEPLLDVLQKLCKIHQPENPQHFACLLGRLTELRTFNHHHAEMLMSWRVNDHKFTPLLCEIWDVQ
Sequence of Transcriptional activator Myb (Homo sapiens) (P10242 whole entry, looked up): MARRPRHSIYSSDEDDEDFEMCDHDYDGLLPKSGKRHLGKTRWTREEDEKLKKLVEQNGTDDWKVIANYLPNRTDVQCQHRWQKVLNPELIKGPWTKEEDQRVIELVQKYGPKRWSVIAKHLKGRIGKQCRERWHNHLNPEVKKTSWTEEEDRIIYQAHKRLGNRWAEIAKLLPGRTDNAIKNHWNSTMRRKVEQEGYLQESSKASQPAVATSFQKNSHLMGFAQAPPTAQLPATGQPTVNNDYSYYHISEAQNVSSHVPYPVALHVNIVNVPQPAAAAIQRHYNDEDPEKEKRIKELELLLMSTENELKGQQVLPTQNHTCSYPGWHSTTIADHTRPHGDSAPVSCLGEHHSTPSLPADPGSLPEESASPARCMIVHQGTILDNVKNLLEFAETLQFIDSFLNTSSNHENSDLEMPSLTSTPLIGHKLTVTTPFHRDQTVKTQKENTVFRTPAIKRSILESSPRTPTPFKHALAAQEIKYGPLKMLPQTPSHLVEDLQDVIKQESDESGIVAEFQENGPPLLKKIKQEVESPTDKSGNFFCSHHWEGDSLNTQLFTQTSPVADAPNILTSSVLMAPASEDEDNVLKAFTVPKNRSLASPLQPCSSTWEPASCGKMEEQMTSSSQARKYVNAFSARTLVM
Sequence of Hepatocyte nuclear factor 4-alpha (Homo sapiens) (P41235 whole entry, looked up, the tested form may be a part): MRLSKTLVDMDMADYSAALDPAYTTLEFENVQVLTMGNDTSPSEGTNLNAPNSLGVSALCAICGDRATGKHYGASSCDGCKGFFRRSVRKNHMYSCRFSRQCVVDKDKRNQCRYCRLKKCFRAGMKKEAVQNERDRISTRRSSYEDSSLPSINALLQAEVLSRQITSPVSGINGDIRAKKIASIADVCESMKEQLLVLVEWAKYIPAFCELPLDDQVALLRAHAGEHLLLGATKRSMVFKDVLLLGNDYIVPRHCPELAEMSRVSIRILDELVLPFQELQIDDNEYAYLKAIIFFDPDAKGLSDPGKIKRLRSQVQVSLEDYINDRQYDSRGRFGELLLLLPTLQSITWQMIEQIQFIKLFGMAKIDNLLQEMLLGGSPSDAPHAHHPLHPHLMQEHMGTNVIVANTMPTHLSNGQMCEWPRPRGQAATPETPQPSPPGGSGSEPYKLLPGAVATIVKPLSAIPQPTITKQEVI
Sequence of Cellular tumor antigen p53 (Homo sapiens) (P04637 whole entry, looked up): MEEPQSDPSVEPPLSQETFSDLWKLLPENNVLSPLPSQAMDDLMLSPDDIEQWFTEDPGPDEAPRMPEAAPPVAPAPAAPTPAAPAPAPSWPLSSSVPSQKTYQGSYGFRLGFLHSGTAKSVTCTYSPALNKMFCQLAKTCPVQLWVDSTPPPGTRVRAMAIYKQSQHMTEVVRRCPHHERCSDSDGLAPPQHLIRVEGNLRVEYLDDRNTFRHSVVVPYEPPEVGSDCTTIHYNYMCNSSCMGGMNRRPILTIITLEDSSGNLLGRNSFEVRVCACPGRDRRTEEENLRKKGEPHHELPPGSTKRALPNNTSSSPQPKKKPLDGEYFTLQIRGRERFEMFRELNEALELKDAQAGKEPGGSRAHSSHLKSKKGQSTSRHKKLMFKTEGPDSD
Sequence of Glucocorticoid receptor (Homo sapiens) (P04150 whole entry, looked up): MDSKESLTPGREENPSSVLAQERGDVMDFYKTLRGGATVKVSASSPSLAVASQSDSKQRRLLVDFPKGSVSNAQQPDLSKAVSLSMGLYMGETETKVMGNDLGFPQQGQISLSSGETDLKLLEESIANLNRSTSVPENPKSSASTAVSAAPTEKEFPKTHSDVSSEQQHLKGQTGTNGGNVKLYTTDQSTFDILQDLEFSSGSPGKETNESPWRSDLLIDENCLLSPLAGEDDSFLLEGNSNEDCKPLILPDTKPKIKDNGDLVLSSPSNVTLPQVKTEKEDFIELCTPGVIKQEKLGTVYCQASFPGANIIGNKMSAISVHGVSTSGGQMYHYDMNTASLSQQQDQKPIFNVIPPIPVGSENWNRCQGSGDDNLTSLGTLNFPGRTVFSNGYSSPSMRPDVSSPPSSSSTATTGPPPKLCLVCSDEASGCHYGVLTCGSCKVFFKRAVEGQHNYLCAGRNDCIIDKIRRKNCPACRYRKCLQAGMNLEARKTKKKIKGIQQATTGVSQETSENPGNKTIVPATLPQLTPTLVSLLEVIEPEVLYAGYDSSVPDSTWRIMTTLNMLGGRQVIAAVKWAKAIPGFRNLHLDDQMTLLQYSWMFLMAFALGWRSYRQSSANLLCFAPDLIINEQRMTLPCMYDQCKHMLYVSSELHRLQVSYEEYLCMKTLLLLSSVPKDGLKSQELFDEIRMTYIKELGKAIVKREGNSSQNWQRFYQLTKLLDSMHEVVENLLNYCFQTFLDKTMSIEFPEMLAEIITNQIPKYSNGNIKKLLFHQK

S=P(N1CC1)(N1CC1)N1CC1
active: [14] 170 µM
inactive: [1] | [2] | [3] | [4] | [5] | [6] | [7] | [8] | [9] | [10] | [11] | [12] | [13] | [14] | [15] | [16] | [17] | [18] | [19]

CCN(CC)C(=S)SSC(=S)N(CC)CC
inactive: [1] | [2] | [6] | [7]
active: [9] 162 µM | [10] 175 µM | [11] 158 µM | [12] 83.7 µM | [13] 27.6 µM | [20] 184 µM | [14] 144 µM | [15] 137 µM | [16] 20 µM | [17] 20.6 µM | [18] 28.9 µM | [19] 32.3 µM

CC(C)c1nnc2ccc(-c3ocnc3-c3cc(F)ccc3F)cn12
active: [14] 130 µM | [16] 0.743 µM
inactive: [1] | [2] | [4] | [6] | [9] | [15] | [17] | [18] | [19]

OC(O)(C(F)C(O)(O)C(F)(F)F)C(F)(F)F
inactive: [1] | [2] | [3] | [5] | [6] | [7] | [9] | [14] | [16] | [17] | [18]
active: [8] 31.5 µM and 19.1 µM | [10] 38.6 µM and 72.7 µM | [11] 52.4 µM and 51.5 µM | [13] 16.6 µM and 7.74 µM | [15] 28.4 µM and 21.2 µM | [16] 13.6 µM | [17] 15.2 µM | [19] 53.3 µM and 53.6 µM

CCCOc1ccc(S(=O)(=O)N2CCN(CC)CC2)cc1-c1nc2c(CC)n(Cc3ccccn3)nc2c(=O)[nH]1
active: [13] 51 µM
not listed: [3] | [5] | [12] | [15] | [20]
inactive: all other assays above

OCc1c[nH]c2ccccc12
active: [8] 18.8 µM and 14.4 µM | [10] 27.2 µM | [13] 25.5 µM | [20] 26.6 µM [middle of 5 runs] | [15] 26.8 µM | [16] 0.133 µM | [17] 20 µM | [19] 6.67 µM
inactive: [2] | [3] | [4] | [5] | [6] | [7] | [8] | [9] | [10] | [11] | [13] | [14] | [15] | [18]

CCCCCOC(C)=O
not listed: [2] | [3] | [4] | [5] | [15]
inactive: all other assays above
